{"source": "PubChem BioAssay"}
{"assay": "probe aNog binding to arrayed compounds – biochemical, biotinylated probe, 635/667 nm fluorescence, primary screen (AID 1115);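 also: probe is biotinylated aNog protein used at 0.15 µg/mL for 1 h at 4 C; z-score combines 667 nm fluorescence of each spot with its signal to noise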", "details": "small-molecule microarray, higher = more signal"}
{"smiles": "C=CCNC(=O)[C@H]1[C@@H]2C(=O)O[C@@H](c3ccccc3)[C@@H](c3ccccc3)N2[C@@H](c2ccc(OCCO)cc2)[C@]12C(=O)N(C(=O)OCCOC)c1ccc(C#CC3(O)CCCCCC3)cc12", "composite z-score": 1.7}
{"smiles": "CCCCN1CC=CC23O[C@@H]4C=CCCOC(=O)C4[C@H]2C(=O)N(CCCO)[C@@H]3C1=O", "note": "(stereo not given in full)", "composite z-score": -0.0784}
{"smiles": "O=C(N1CCCCC1)[C@]1(CCS(=O)(=O)c2ccccc2)N=C(c2ccc(OCCCO)cc2)O[C@@H]1c1ccccc1", "composite z-score": 0.56}
{"smiles": "O=C1c2ccccc2[C@@]2(Cc3ccccc3N(Cc3ccccc3)C2=O)[C@H](c2ccc(CO)cc2)N1Cc1ccccc1C(F)(F)F", "composite z-score": 0.549}
{"smiles": "CC(C)C(=C=CC[C@H](O)c1ccccc1OCCO)CCO", "composite z-score": -0.0546}
{"smiles": "C=CCC(OC(C)=O)[C@@H]1[C@@H](N(Cc2cc3ccccc3o2)C(=O)c2ccc(C)cc2)c2cc(OCCCO)ccc2N1C(=O)c1ccc(-c2ccccc2)cc1", "note": "(stereo not given in full)", "composite z-score": -0.374}
{"smiles": "CC(C)(C)OC(=O)CC[C@@]1(C(=O)NCC(O)CO)N=C(c2ccc(OCCCO)cc2)O[C@@H]1c1ccccc1", "note": "(stereo not given in full)", "composite z-score": 0.487}
{"smiles": "CCOC(=O)C1=CC[C@@H](c2cccc(Cl)c2)N(S(=O)(=O)c2ccc(C)cc2)[C@H]1c1ccc(C#N)cc1", "composite z-score": 0.978}
{"smiles": "COC(=O)[C@@]1(Cc2ccc(OC)cc2)[C@H]2c3cc(C(=O)N(C)C)n(Cc4ccc(OC)c(OC)c4)c3C[C@H]2CN1C(=O)c1ccccc1", "composite z-score": 1.03}
{"smiles": "OCCCc1cc[n+](Cc2cccc(OC(F)(F)F)c2)cc1", "composite z-score": 0.134}
{"smiles": "O=C1O[C@@H](c2ccccc2)[C@@H](c2ccccc2)N2[C@@H](c3ccc(O)cc3)[C@]3(C(=O)Nc4ccccc43)[C@@H](C(=O)N3CCCCCCC3)[C@H]12", "composite z-score": -0.531}
{"smiles": "COCCCNC(=O)[C@@]1(C)c2ccccc2C(=O)N(Cc2ccccc2)[C@H]1c1ccc(CO)cc1", "composite z-score": -0.255}
{"smiles": "COc1ccc([Si](C)(C)[C@H]2[C@H](CCO)O[C@@]3(C(=O)N(Cc4ccccc4)c4ccc(N5C(=O)COc6ccccc65)cc43)[C@@H]2C)cc1", "composite z-score": -0.487}
{"smiles": "C=C(C)[C@@H]1CC=C(C(O)C2C=CC3C(=O)N(Cc4ccccc4)C(=O)C3N2n2cnnc2)CC1", "note": "(stereo not given in full)", "composite z-score": 0.499}
{"smiles": "C=C(CCCC)C(=O)CC[C@H](OC(=O)c1ccccc1-c1ccccc1C(=O)O)c1ccc(CO)o1", "composite z-score": 0.238}
{"smiles": "O=C1C2C=CC(C(O)C3CC=CCC3)N(n3cnnc3)C2C(=O)N1Cc1ccccc1", "note": "(stereo not given)", "composite z-score": 0.336}
{"smiles": "C=CCC(OC(C)=O)[C@@H]1[C@@H](N(Cc2cc3ccccc3o2)C(=O)c2ccc(-c3ccccc3)cc2)c2cc(OCCCO)ccc2N1C(=O)Cc1ccc2ccccc2c1", "note": "(stereo not given in full)", "composite z-score": -0.267}
{"smiles": "O=[N+]([O-])c1ccc(C[n+]2ccc(CCCO)cc2)o1", "composite z-score": -0.278}
{"smiles": "CC(c1ccccc1)C(O)C1C=CC2C(=O)N(Cc3ccccc3)C(=O)C2N1n1cnnc1", "note": "(stereo not given)", "composite z-score": 0.49}
{"smiles": "O=C1C2C=CC(C(O)c3cccc4ccccc34)N(n3cnnc3)C2C(=O)N1Cc1ccccc1", "note": "(stereo not given)", "composite z-score": 2.2}
{"smiles": "O=C1C2C=CC(C(O)c3ccc(B(O)O)cc3)N(Nc3ccc([N+](=O)[O-])cc3)C2C(=O)N1c1ccccc1", "note": "(stereo not given)", "composite z-score": 0.46}
{"smiles": "COCCOC(=O)N1C(=O)[C@@]2(c3ccccc31)[C@H](c1ccc(O)cc1)N1[C@H](c3ccccc3)[C@H](c3ccccc3)OC(=O)[C@H]1[C@@H]2C(N)=O", "composite z-score": -0.346}
{"smiles": "O=C1C2C=CC(C(O)CCc3ccccc3)N(Nc3ccccc3)C2C(=O)N1c1ccccc1", "note": "(stereo not given)", "composite z-score": 1.11}
{"smiles": "COc1ccc([Si](C)(C)[C@H]2[C@H](CC(=O)N3CCC[C@H]3CO)O[C@@]3(C(=O)N(c4ccccc4)c4ccccc43)[C@@H]2C)cc1", "composite z-score": -0.1}
{"smiles": "CCCNC(=O)[C@@]1(C)c2ccccc2C(=O)N(Cc2ccc(OC(F)(F)F)cc2)[C@H]1c1ccc(CO)cc1", "composite z-score": 0.597}
